Data on 64 molecules can be found in PubChem BioAssay AID588334 (Broad Institute, 2011).

About 2,300 (0.77%) of roughly 300,000 compounds were called active. Shown is part of a subset that was picked to be rich in actives. Unmarked numbers belong to inactive results.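 How the source made its calls: active means mean activation of at least 80% with every replicate also reaching 80%; inconclusive means mean reaches 80% but some replicate falls short; inactive means the rest.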

The assay is described as follows: activators of MITF-driven TRPM1 promoter reporter, primary screen, cell-based, SK-MEL-5, luciferase, single point (AID 588334).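 Further: 0% = neutral control wells and 100% = parthenolide positive control wells.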 The following applies: SK-MEL-5 TRPM1-promoter luciferase, 24 h; at 12.5 µM; hits give high values; % of positive control, neutral wells = 0.
Turning to `CC1CCN(C(=S)c2ccc(-c3ccc(Cl)cc3Cl)o2)CC1`, the activation is 28%.
On to `O=C(Nc1ccccc1)Oc1cccc2cccnc12`, for which the activation is -34.4%.
With `C=CCNC(=O)/C=C/c1ccc(C(C)C)cc1`, the activation is 89.4% (active).
Take `c1ccc(CSc2nnc(-c3ccco3)n2Cc2ccccc2)cc1`: the activation was 94.3% (active).
Then `Cc1c(CCC(=O)O)c(=O)oc2cc(OCc3ccc(Br)cc3)ccc12`, with -2.55%.
Then `COc1ccc(CNC(=O)C[C@H]2C[C@H](C(=O)N3CCOCC3)[C@@]3(CCC4CCCC4)c4[nH]c5ccc(Cl)cc5c4CCN3C2=O)cc1OC`, with -70.8%.
Turning to `COc1ccc(-c2c(C#Cc3ccccc3)c3ccccc3n2C)cc1`, the activation is 85.9% (active).
Take `CCCCOc1ccc(-c2nnc(-c3ccco3)o2)cc1`: the activation was 30.3%.
Then `Cc1ccccc1OCC(=O)Nc1ccc2c(c1)ncn2C`, with 152% (active); and `COc1ccc(S(=O)(=O)N2CCc3ccccc32)cc1C(=O)Nc1cc(S(C)(=O)=O)ccc1Cl`, with -34%.
The result for `C/C(CC(=O)Nc1cccc(F)c1)=N\NC(=O)C(=O)NC1CCCCC1` reads -5.94%; that for `CCC(=O)c1cc(F)ccc1OCC(=O)Nc1ccc2c(c1)OCCO2`, 22.6%.
Then `COc1ccc2sc(-c3ccc(N(C)C)cc3)c(C#CCO)c2c1`, with 51.4%; and `CS(=O)(=O)N1CCN(c2cccc(Cl)n2)CC1`, with -7.99%; and `COc1ccc(-c2noc(CCC(=O)N3CCN(c4cccc(C)c4)CC3)n2)cc1`, with 0.066%.
With `Cc1cc(C(=O)N/N=C/c2ccccc2[N+](=O)[O-])c(C)o1`, the activation is 84.3% (active).
Then `O=S(=O)(O)c1cc2onnc2c2ccccc12`, with -3.61%.
Then `COc1ccc(/C=N/NC(=O)Nc2ccc3nsnc3c2)c(OC)c1`, with 4.9%; and `Nc1cc(=O)n(Cc2ccccc2)c(=O)n1Cc1ccccc1`, with -2.74%; and `O=C1C=C(NS(=O)(=O)c2ccccc2)C(=O)c2ccccc21`, with -65.5%.
As for `CCOc1cc(C(=O)N(Cc2ccccc2)c2ccc(C)cc2)ccc1OCC(=O)N1CCOCC1`, the activation is -10.1%.
Then `Cc1ccnc(NC(=O)c2ccc(NC(=O)c3ccco3)cc2)c1`, with 109% (active); and `COC(=O)[C@@]1(C)[C@H]2C(=O)N(Cc3ccccc3)C(=O)[C@H]2[C@H]2CN=C(SCC3CC3)N21`, with -1.12%; and `Cc1ccc(C(=O)NCCNS(=O)(=O)c2ccccc2)cc1`, with 0.954%.
Then `C[C@]12c3[nH]c4ccc(Cl)cc4c3CCN1C(=O)[C@@H](CC(=O)NCCCn1ccnc1)C[C@@H]2C(=O)N1CCOCC1`, with 13.5%; and `COC(=O)Cc1c(C)c2ccc(OCC(=O)NCc3ccc4c(c3)OCO4)cc2oc1=O`, with -3.93%; and `S=C(NCc1ccc(Cl)cc1)NC1CCCCC1`, with -7.01%.
In the case of `Cc1cccc(NC(=O)Nc2cccc(Oc3c(F)c(F)c(F)c(F)c3F)c2)c1`, the activation was 16.2%.
The result for `O=C(c1ccc(CSc2ccccc2)cc1)N1CCCCCC1` reads 61.5%; that for `NC1=NOC(=O)C1C1CCCCC1` (centres undefined), -0.578%.
The result for `Cc1ccc(-c2csc(NC3OC(=O)c4ccccc43)n2)cc1` (centres undefined) reads -32.1%; that for `FC(F)(F)c1ccnc(Oc2ccc(C3=NCCS3)cc2)c1`, 102% (active).
Consider `COC(=O)c1ccc(NCC(=O)c2ccccc2)cc1`, for which the activation was 146% (active).
With `COc1cc(C(=O)N2CCN(S(=O)(=O)c3ccc(C(C)C)cc3)CC2)ccc1OCC(=O)N1CCOCC1`, the activation was -0.869%.
As for `Cc1ccc(OCc2cc(C(=O)N(C)CCn3ccnc3C)no2)cc1C`, the activation was 11%.
Turning to `COc1ccc(-c2noc(-c3cccc(OC)c3OC)n2)cc1OC`, the activation is 88.3% (active).
In the case of `COC(=O)c1ccc(Nc2ncnc3sccc23)cc1`, the activation was 93.3% (active).
The result for `Brc1ccc(-c2nnc(-c3ccccc3)o2)o1` reads 48.3%; that for `COc1ccc([C@H]2CC(=O)C=C(c3ccc(C)cc3)C2)cc1`, 18.7%.
In the case of `Cc1nc(NC(=O)c2ccc3c(c2)OCCO3)ccc1Br`, the activation was 122% (active).
The result for `C=CC(=O)Nc1ccc(Nc2ccnc(Nc3ccc(N4CCN(C)CC4)cc3)n2)cc1` reads -13.2%; that for `Cn1c(-c2ccc(F)cc2)cc2onc(-c3ccccc3Cl)c2c1=O`, 76.3%; that for `O=C(NN=Cc1ccccc1)c1ccccc1`, 55%.
The result for `CCOC(=O)C(C)n1cnc2sc(C)c(C)c2c1=O` (centres undefined) reads 2.04%; that for `Cc1ccc(S(=O)(=O)N2CCN(C(=O)COC(=O)/C=C/c3cccc(Cl)c3)CC2)c(C)c1`, 4.12%; that for `O=C(c1noc2c1CCCC2)N1CCc2ccccc2C1`, 127% (active).
Turning to `Cc1cc2c(cc1C)NC1(C[C@H]3CCC(=O)N4CC[C@@H](C1)[C@@H]34)C(=NC(C)(C)CC(C)(C)C)N2` (some centres undefined), the activation was -10%.
Consider `Cc1ccc(NC(=O)COc2ccc(/C=N\NC(=O)c3cccnc3)cc2)cc1C`, for which the activation is 13.6%.
As to `N#CC(=C1SC=CS1)c1nc(-c2ccccc2)cs1`, the activation is 47.6%.
Take `COc1ccc(C(=O)NC(=S)NC2CCCCC2)cc1`: the activation was 73.7%.
On to `CCCCN1CC(COc2ccccc2)Oc2cccc(F)c2S1(=O)=O` (centres undefined), for which the activation was -2.06%.
In the case of `Cc1ccc(C)c(C(C)NC(=O)C2CCCO2)c1` (centres undefined), the activation is -7.6%.
As to `COC[C@@H]1NS(=O)(=O)c2ccc(Br)cc2O[C@H]1c1ccccc1`, the activation is 7.36%.
Then `N#CCc1c[nH]c2ccc([N+](=O)[O-])cc12`, with 11.4%; and `COc1ccc(N=C(C)c2sc3ccccc3c2O)cc1`, with 123% (active).
The result for `Cc1nnsc1C(=O)N/N=C/c1cccc(C(F)(F)F)c1` reads 15.6%; that for `COc1cccc(-c2noc(C3CCCN(C(=O)c4ccc(F)cc4)C3)n2)c1` (centres undefined), -11.5%.
Then `CC(C)OC(=O)CN1C(=O)C(=O)c2ccccc21`, with -5.18%; and `CN(CCc1ccccc1)C(=O)c1cccc(NC(=O)Cc2cccc(NC(=O)C3CCCN(C(=O)CCc4ccccc4)C3)c2)c1` (centres undefined), with -13.3%.
Take `CCCCNCCS(=O)(=O)NCc1ccccc1`: the activation was 11.7%.
The result for `COc1ccc(CNCCCNCc2ccc(OC)c(OC)c2)cc1OC` reads 7.54%; that for `COc1cccc(C=CC(=O)C=CC=Cc2ccccc2)c1`, -4.72%.
With `Cc1ccc(Nc2c(O)nc[nH]c2=O)cc1C`, the activation was -6.95%.
As to `Cc1ccoc1C(=O)Nc1cccc(Oc2ccccc2)c1`, the activation was 87% (active).
